The results in this text go back to PubChem BioAssay (Tox21).

Unmarked numbers belong to inactive results. Inconclusive results are not listed. Calls of active or inactive are those of the source. Unless noted, calls come from the whole dose curve; as a rule, active = well fitted curve in the direction sought with a large enough effect in the repeat runs; inconclusive = weak or mixed curves; inactive = no such curve, though single readings can be large; an effect the other way counts as inactive or inconclusive.

Assay [1] in a line: qHTS assay to identify small molecule agonists of the estrogen receptor alpha (ER-alpha) signaling pathway in the presence of an antagonist - cell viability counter screen (AID 1259386).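 Note: cells exposed to compounds for 22 h at 37 °C before the viability read; nearly all actives have a fitted effect of over 30% in size.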 Note: potency is the fitted concentration of half-maximal effect. Put shortly: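 VM7Luc4E2, stripped-serum pre-culture 5 d; 24hr plating; +ICI-182,780 10.0nM final; cpds 15 conc, 22hr, 37C/5% CO2; CellTiter-Fluor added at 21hr, fluorescence 1hr later.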
In general terms: Quantitative high-throughput screening tests each substance at several concentrations.

For assay [2], the target named is Progesterone receptor (Homo sapiens) (UniProt P06401). The assay can be described thus: qHTS assay to identify small molecule agonists of the progesterone receptor (PR) signaling pathway (AID 1346784; calls by dose curve; note: nearly all actives have a fitted effect of over 30% in size). Put shortly: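 Compounds were tested for PR agonism in HEK 293T cells bearing a beta-lactamase gene under UAS control. Treatment lasted 16 hr at 37C; signal came from fluorescence of a FRET substrate.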
Sequence of Progesterone receptor (Homo sapiens) (P06401 whole entry, looked up): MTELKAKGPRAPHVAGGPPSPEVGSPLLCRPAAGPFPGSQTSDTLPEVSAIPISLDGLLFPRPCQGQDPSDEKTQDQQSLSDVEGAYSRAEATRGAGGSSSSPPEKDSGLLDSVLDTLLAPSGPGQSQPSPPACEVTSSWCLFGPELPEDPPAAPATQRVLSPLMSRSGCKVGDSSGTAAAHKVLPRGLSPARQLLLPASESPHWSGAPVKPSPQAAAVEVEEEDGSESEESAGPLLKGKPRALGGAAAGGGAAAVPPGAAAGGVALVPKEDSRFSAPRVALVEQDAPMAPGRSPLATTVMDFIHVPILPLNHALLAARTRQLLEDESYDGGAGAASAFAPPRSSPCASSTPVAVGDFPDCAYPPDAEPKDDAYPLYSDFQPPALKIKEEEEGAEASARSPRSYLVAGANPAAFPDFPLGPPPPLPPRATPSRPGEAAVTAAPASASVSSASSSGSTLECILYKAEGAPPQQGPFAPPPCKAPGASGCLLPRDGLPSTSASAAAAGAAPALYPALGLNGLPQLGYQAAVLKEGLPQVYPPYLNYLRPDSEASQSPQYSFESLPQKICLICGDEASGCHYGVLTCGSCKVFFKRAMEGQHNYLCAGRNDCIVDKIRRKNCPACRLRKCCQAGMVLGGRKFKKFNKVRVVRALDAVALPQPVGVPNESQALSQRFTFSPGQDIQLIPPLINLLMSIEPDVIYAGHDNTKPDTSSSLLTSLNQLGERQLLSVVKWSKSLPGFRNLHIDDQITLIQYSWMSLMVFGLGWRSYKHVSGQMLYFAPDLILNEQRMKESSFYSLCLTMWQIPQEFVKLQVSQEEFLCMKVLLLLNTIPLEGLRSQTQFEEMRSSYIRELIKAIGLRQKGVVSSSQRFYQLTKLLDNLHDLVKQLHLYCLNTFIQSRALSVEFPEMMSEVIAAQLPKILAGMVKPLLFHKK

The target is the same in assay [3]. The assay can be described thus: qHTS assay to identify small molecule antagonists of the progesterone receptor (PR) signaling pathway (AID 1346795; active = well fitted inhibition curve with a large enough effect in the signal ratio in the repeat runs, not every such curve was filed as active; the % refers to the signal ratio; note: potency is the fitted concentration of half-maximal effect). Put shortly: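 In HEK293T cells bearing the PR-UAS-bla reporter, compound effects on promegestone-driven (1 nM) beta-lactamase expression are assessed after 16 hr using a fluorescent FRET substrate incubated 2 hr at room temperature.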

The nature of assay [4]: qHTS assay to identify small molecule agonists of the TGF-beta/Smad signaling pathway (AID 1346859; active = well fitted activation curve with a large enough effect in the signal ratio in the repeat runs, not every such curve was filed as active; the % refers to the signal ratio; note: series mostly up to about 77 µM). Put shortly:
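Each well held 4,000 SBE-bla HEK 293T cells incubated overnight before compound addition; 5 hr later the cleavable FRET substrate went on for 2 hr at room temperature, and fluorescence was read at two emissions.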

Assay [5] concerns the target Thyrotropin-releasing hormone receptor (Homo sapiens) (UniProt P34981). The assay can be described thus: qHTS assay to identify small molecule antagonists of the thyrotropin-releasing hormone receptor (TRHR) signaling pathway (AID 1346877; active = well fitted inhibition curve with a large enough effect in the repeat runs, not every such curve was filed as active; note: series mostly up to about 51 µM). Put shortly: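 Intracellular calcium fluorescence, read kinetically every second over 3 min, reports TRH-evoked signalling in HEK293 cells carrying TRHR. Test compounds were added 5 min ahead of a 1 nM TRH challenge.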

The target is the same in assay [6]. The assay can be described thus: qHTS assay to identify small molecule agonists of the thyrotropin-releasing hormone receptor (TRHR) signaling pathway (AID 1346891; calls by dose curve; note: series mostly up to about 58 µM). Put shortly:
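Screening of agonists relied on calcium signalling in HEK293 cells expressing human TRHR: dye loading 2 h at 37 °C preceded compound addition and a 3-min fluorescence time course.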

Assay [7] is described as follows: Human pregnane X receptor (PXR) small molecule agonists, qHTS cell viability counter screen (AID 1346977). Note: nearly all actives have a fitted effect of over 50% in size. Note: potency is the fitted concentration of half-maximal effect. Put shortly: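 Tox21 qHTS format; PXR-Luc HepG2, 2,000/well, charcoal-stripped FBS 5%. Cpd exposure 24hr. Read: CellTiter-Fluor fluorescence, multiplexed with luciferase.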
Assay [8] in a line: Caspase-3/7 induction in HepG2 cells by small molecules, qHTS assay (AID 1346978). Note: nearly all actives have a fitted effect of over 15% in size. Put shortly:
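Caspase-3/7 induction was measured by Caspase-Glo 3/7 luminescence (30 min, room temperature) after a 17 hr compound exposure of wild-type HepG2 cells seeded at 2,000 per well and pre-incubated 5 hr.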

Assay [9] is described as follows: Caspase-3/7 induction in CHO-K1 cells by small molecules, qHTS cell viability counter screen (AID 1346979). Note: nearly all actives have a fitted effect of over 35% in size. Note: potency is the fitted concentration of half-maximal effect. Put shortly:
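CellTiter-Fluor viability check, qHTS format: wild-type CHO-K1, 16hr compound treatment, 1hr reagent incubation, fluorescence read.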

Assay [10] is described as follows: Caspase-3/7 induction in CHO-K1 cells by small molecules, qHTS assay (AID 1346980). Note: nearly all actives have a fitted effect of over 15% in size. Put shortly: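 Luminescent Caspase-Glo 3/7 read (30min, room temperature) quantified apoptosis induction. Cells were wild-type CHO-K1, treated with compound for 17hr at 37 C and 5% CO2.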
Assay [11] can be described thus: Caspase-3/7 induction in HepG2 cells by small molecules, qHTS cell viability counter screen (AID 1346981). Note: nearly all actives have a fitted effect of over 30% in size. Note: potency is the fitted concentration of half-maximal effect. Put shortly:
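HepG2, WT, 2,000 cells/well; 5 hr pre-incubation 37 C/5% CO2; compound pin-transferred from DMSO; 16 hr exposure; CellTiter-Fluor, 1 hr; fluorescence read.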

The target in assay [12] is Nuclear receptor subfamily 1 group I member 2 (Homo sapiens) (UniProt O75469). The assay can be described thus: Human pregnane X receptor (PXR) small molecule agonists, qHTS assay (AID 1346982). Note: nearly all actives have a fitted effect of over 35% in size. Note: potency is the fitted concentration of half-maximal effect. Put shortly:
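Luciferase signal from ONE-Glo (30 min, room temperature) measured activation of hPXR-driven CYP3A4 reporter expression in PXR-Luc HepG2 cells treated with compounds for 24 hr at 37 C.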

The nature of assay [13]: qHTS assay to identify small molecule agonists of the progesterone receptor (PR) signaling pathway - cell viability counter screen (AID 1346799; calls by dose curve; note: nearly all actives have a fitted effect of over 45% in size). Put shortly: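 Here, 3,000 PR-UAS-bla HEK293T cells per well were treated with compounds for 16 hr after a 6 hr preincubation at 37C and 5% CO2; cell viability is the CellTiter-Glo luminescence signal.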
A short description of assay [14]: qHTS assay to identify small molecule agonists of the TGF-beta/Smad signaling pathway - cell viability counter screen (AID 1346829). Note: top concentration of the series differs between compounds; nearly all actives have a fitted effect of over 45% in size. Put shortly:
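In parallel with the Smad reporter read, viability of HEK 293T cells stably carrying SBE-bla is quantified by ATP luminescence following 5 hr compound treatment.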

The nature of assay [15]: qHTS assay to identify small molecule antagonists of the progesterone receptor (PR) signaling pathway - cell viability counter screen (AID 1346798). Note: nearly all actives have a fitted effect of over 50% in size. Note: potency is the fitted concentration of half-maximal effect. Put shortly: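 Following a 4 hr attachment, PR-UAS-bla HEK293T cells in charcoal-stripped FBS medium were exposed to compounds with R5020 for 16 hr; CellTiter-Glo was added and luminescence read after 30 min at room temperature.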

A short description of assay [16]: qHTS assay to identify small molecule antagonists of the TGF-beta/Smad signaling pathway - cell viability counter screen (AID 1346824). Note: nearly all actives have a fitted effect of over 50% in size. Put shortly: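 Cytotoxicity counter-screen run in the same wells as the beta-lactamase Smad reporter read: CellTiter-Glo luminescence after 30 min at room temperature. HEK 293T SBE-bla cells had 5 hr compound exposure at 37 C with TGF-beta1 (0.25 ng/mL stock).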

Sequence of Nuclear receptor subfamily 1 group I member 2 (Homo sapiens) (O75469 whole entry, looked up): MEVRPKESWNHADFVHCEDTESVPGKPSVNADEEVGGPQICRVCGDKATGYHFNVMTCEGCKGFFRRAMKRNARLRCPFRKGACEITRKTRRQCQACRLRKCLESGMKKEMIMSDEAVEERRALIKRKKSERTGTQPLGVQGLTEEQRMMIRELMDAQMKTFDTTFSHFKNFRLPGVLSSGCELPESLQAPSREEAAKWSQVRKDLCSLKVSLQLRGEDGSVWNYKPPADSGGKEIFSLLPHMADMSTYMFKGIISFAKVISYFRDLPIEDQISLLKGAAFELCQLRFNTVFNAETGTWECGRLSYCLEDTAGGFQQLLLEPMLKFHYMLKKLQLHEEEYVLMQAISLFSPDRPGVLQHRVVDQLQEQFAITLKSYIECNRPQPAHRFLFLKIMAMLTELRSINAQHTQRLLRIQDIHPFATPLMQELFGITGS
Sequence of Thyrotropin-releasing hormone receptor (Homo sapiens) (P34981 whole entry, looked up): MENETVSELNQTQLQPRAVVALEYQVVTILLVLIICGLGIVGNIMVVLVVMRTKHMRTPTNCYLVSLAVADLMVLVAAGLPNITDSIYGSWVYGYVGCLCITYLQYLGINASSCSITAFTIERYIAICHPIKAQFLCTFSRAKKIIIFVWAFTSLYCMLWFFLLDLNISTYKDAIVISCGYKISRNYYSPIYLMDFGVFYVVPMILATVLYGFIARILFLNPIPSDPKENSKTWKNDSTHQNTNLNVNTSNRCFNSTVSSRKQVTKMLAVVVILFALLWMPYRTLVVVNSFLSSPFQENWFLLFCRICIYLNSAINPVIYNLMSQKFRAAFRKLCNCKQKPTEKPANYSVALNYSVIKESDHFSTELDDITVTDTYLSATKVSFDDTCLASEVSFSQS

As to `CCN(Cc1cccc(S(=O)(=O)O)c1)c1ccc(C(=C2C=CC(=[N+](CC)Cc3cccc(S(=O)(=O)O)c3)C=C2)c2ccccc2S(=O)(=O)[O-])cc1`, the Potency in [1], in assay [7], in assay [9] and in [11] was 17.3 µM (active) in each case. For the same compound, the Potency result in [2], in [3], in assay [4], in [8] and in assay [12] was “inactive” each time. Further, the outcome in [5], in assay [6] and in assay [10] was inactive.
As for `O=C1c2ccccc2C(=O)c2c(O)ccc(O)c21`, the Potency entry in assay [1], in assay [2], in assay [3], in assay [13], in assay [14] and in [8] was “inactive” in each case. The Potency result in assay [9] and in assay [11] was “inactive” each time. The compound was called inactive in [5], in assay [6] and in [10]. Also, the Potency in assay [12] is 4.86 µM (active).
As to `CC1CCc2nccnc21` (configuration not stated), the Potency entry in assay [1], in [2], in [3], in [15], in [13] and in assay [14] was “inactive” each time. The Potency result in assay [4], in assay [7], in assay [8] and in assay [12] was “inactive” in each case. The compound was classed as inactive in [16], in assay [5], in assay [6] and in [10].
Turning to `CC1CCCC(=O)C1=O` (configuration not stated), the Potency result in [1], in assay [2], in assay [3], in assay [15], in [13] and in assay [14] was “inactive” throughout. Also, the Potency entry in [4], in assay [7], in assay [8], in [9], in assay [11] and in [12] was “inactive” in each case. The compound was called inactive in assay [16] and in assay [10].
Turning to `c1ccc(CNc2ncnc3c2ncn3C2CCCCO2)cc1` (configuration not stated), the Potency result in assay [1], in assay [2], in assay [3], in [15], in [14] and in assay [4] was “inactive” in each case. The Potency result in assay [7], in assay [8], in assay [9] and in assay [11] was “inactive” each time. Besides, the compound was classed as inactive in assay [16] and in [10]. Moreover, in [12], the Potency is 21.7 µM (active).
`O=C(Oc1ccccc1)c1ccc2ccccc2c1O`: the Potency entry in [1], in [2], in assay [15], in [14], in assay [4] and in assay [7] was “inactive” throughout. Moreover, the Potency entry in assay [8] and in [11] was “inactive” in each case. Moreover, the figures for the Potency in [3] and in assay [12] were 30.6 µM (active) and 61.1 µM (active), respectively. Besides, the compound was classed as inactive in assay [5], in [6] and in assay [10].
With `Cc1cc(CCCOc2c(C)cc(-c3noc(C(F)(F)F)n3)cc2C)on1`, the Potency result in assay [1], in assay [2], in [4], in [7], in assay [8] and in assay [9] was “inactive” each time. For the same compound, the outcome in assay [16], in [5], in [6] and in assay [10] was inactive. In assay [12], the Potency was 21.1 µM (active).
`COc1ccc(-c2cc(=S)ss2)cc1`: the Potency is 15 µM (active) in assay [15] and 29.8 µM (active) in [9]. In addition, the call in [16], in [5], in assay [6] and in [10] was inactive. The Potency entry in assay [14], in assay [4], in assay [7], in assay [8] and in [11] was “inactive” in each case.
Regarding `Nc1cccc2c(N)cccc12`, the results for the Potency in [1], in assay [7] and in [12] were 48.6 µM (active), 5.45 µM (active) and 17.2 µM (active), respectively. For the same compound, the compound was classed as inactive in [16] and in [10]. For the same compound, the Potency result in assay [14] and in assay [4] was “inactive” throughout.
